High-throughput results as filed in PubChem BioAssay.
PLK1 PBD block – blocks phosphopeptide binding to human PLK1 polo-box domain; P53350; Plk1 PBD binding of FITC phosphopeptide, fluorescence polarization; Potency, µM, inactives show max response, negative = inhibition, usual class: inhibitors; 360,000 tested, 2.8% active; AID 720504; note: series mostly up to about 57 µM; % is set by controls: 0 for no effect and ±100 for the full control effect; nearly all actives have a fitted effect of over 65% in size
USP1 inh – inhibitors of human USP1/UAF1 deubiquitinase | Potency, µM (highest dose often 57.1 µM), for the others: top-dose activity change, negative = inhibition, most hits filed as inhibitors | 390,000 tested, 0.23% active | recombinant USP1/UAF1, Ub-Rhodamine cleavage fluorescence | O94782; note: % is set by controls: 0 for no effect and ±100 for the full control effect; nearly all actives have a fitted effect of over 60% in size
Target sequence (O94782 whole entry, looked up): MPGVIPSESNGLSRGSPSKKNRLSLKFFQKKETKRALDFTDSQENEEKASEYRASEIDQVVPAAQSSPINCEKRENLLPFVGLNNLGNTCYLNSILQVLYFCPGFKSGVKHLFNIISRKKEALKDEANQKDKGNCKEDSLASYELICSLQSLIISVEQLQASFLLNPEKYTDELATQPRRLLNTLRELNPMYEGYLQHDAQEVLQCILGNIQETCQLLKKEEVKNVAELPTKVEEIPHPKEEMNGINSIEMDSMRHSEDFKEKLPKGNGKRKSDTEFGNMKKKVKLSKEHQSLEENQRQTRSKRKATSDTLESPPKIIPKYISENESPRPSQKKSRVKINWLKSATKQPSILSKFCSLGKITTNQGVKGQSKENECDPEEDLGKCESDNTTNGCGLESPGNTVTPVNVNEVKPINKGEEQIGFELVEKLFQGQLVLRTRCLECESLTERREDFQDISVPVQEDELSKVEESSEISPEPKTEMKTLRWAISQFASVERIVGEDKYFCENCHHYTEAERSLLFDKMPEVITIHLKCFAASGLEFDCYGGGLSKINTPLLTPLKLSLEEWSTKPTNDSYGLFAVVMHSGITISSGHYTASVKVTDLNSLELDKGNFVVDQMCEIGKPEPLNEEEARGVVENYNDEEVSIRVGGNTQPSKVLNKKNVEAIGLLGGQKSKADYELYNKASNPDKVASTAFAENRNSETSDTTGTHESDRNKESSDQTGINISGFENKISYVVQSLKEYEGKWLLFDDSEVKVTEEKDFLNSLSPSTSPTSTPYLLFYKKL
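In this screen, compounds sit with the deubiquitinase complex (1nM) for 15 min at room temperature before Ub-Rho is added at 150nM final. Fluorescence rise is then followed for 6 reads every 60 seconds.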
PTAP TSG101 blk – blocks PTAP/TSG101 interaction to inhibit HIV-1 budding | Potency, µM (top dose mostly 115 µM), inactives show at the top dose activity change, negative = inhibition, most hits filed as inhibitors | 340,000 tested, under 10 active | Fluorescence polarization, FITC-PTAP peptide / Tsg101 binding | Q99816; active = well fitted inhibition curve with a large enough effect in the main read-out, with a control signal flat, not every such curve was filed as active; inconclusive = small, poorly fitted or top-dose-only effect, or effect the other way, or a change in a side signal; inactive = no such curve, though single readings can be large or run the other way; note: % of control where 0% means no effect
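FP read-out: FITC-PTAP peptide, 50 nM final, binding Tsg101 binding domain, 10 uM final; 20 min, r.t.; 10 mM HEPES pH 7.5, 0.15 M NaCl, 0.01% Tween 20, 3 mM EDTA, 0.1 mM TCEP.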
GCN5L2 inh – blocks human GCN5L2 histone acetyltransferase. Potency, µM (top dose mostly 58.9 µM), for inactives: top-dose activity change, negative = inhibition, usual class: inhibitors. GCN5L2 HAT assay, ThioGlo1 CoA-SH fluorescence. Q92830. 390,000 tested, 0.21% active; note: % is set by controls: 0 for no effect and ±100 for the full control effect
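GCN5L2 (20nM final) in 50mM HEPES, 0.1mM EDTA pH 7.5, 0.01% Tween-20 was preincubated 15 min at room temperature with compound, then given ThioGlo1 (50uM), H3(1-25) peptide (75uM) and acetyl-CoA (70uM); CoA-thiol fluorescence (Ex340/Em540) was read at 0 and 20 min.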
VDR inhibitor – inhibitors of human vitamin D receptor; Potency, µM, without a hit: max response, negative = inhibition, hits mostly inhibitors; VDR-SRC2-3 peptide fluorescence polarization, 2 h; AID 504847; 400,000 tested, 0.93% active; note: % is set by controls: 0 for no effect and ±100 for the full control effect
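The screen uses fluorescence polarization to detect compounds that interfere with recruitment of the SRC2-3 coactivator peptide to VDR; plates are read after 2 h at room temperature.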
Active calls of the source: *; ? = inconclusive; . = no result shown. An excerpt weighted towards active compounds, which were near 3% of everything screened. Unless noted, calls come from the whole dose curve; as a rule, active = well fitted curve in the direction sought with a large enough effect; inconclusive = small, poorly fitted or top-dose-only effect, or another doubt; inactive = no such curve, though single readings can be large; an effect the other way counts as inactive or inconclusive. Potency is the fitted concentration of half-maximal effect.

SMILES | PLK1 PBD block | USP1 inh | PTAP TSG101 blk | GCN5L2 inh | VDR inhibitor
CCc1ccc(CNC(=O)c2ccc3c(c2)nc2n3CCCCC2)cc1 | . | -9.9% | . | 2.3% | -12.4%
Cc1ccc(N(C)C(=O)CN2C(=O)CCc3cc(S(=O)(=O)N4CCOCC4)ccc32)cc1 | . | -9.7% | . | -2.3% | -6.1%
CN(C)c1ccc(-c2cncnc2-n2ccnc2)cc1 | . | . | . | ? | 44.7µM*
Cc1sc(N)nc1-c1cccc([N+](=O)[O-])c1 | . | . | . | . | 1.2%
CN1CCc2c(sc3c2C(=O)NC(c2ccccc2)N3)C1 (stereo unspecified) | -15.7% | ? | -18.7% | -8.7% | 70.8µM*
CC(=O)OC[C@@H]1CN(Cc2ccccc2)C[C@H](n2cnc3c(NC4CC4)ncnc32)O1 | -0.2% | . | . | . | .
CC[C@H]1[C@@H]2C=C[C@@H]3[C@H]4C/C=C\C(=O)NCCC[C@@H]5NC(=O)C(=C5O)C(=O)CC[C@@H]4C[C@@H]3[C@H]2C[C@H]1C | . | . | . | -24.8% | 39.8µM*
COC(=O)c1ccccc1CSc1nsc(/C=C/N(C)C)c1C#N | 9.47µM* | -16.6% | -12.4% | -11.7% | ?
CC(=O)Nc1ccc(C23CC4CC(CC(C4)C2)C3)cc1 | -1.9% | -27.1% | -6.4% | -3.1% | -2.2%
Cc1ccc(N2CCN(S(=O)(=O)c3nnc(NC(=O)c4cccc(F)c4)s3)CC2)cc1 | . | -8.9% | . | -0.6% | 8.7%
CN(C)c1ncc2ncc(=O)n(CCc3ccccc3)c2n1 | . | . | . | -18.2% | -22.4%
COc1ccc(S(=O)(=O)c2c(Nc3ccc(C)cc3)sc(C(=O)c3ccc4c(c3)OCO4)c2N)cc1 | . | -7.4% | . | -7.0% | 0.0%
O=c1c2ccccc2sn1-c1ccccc1F | 2.99µM* | 5.7% | . | . | .
COC(=O)c1ccc(N2NC(=O)/C(=C/c3cc(OC)c(OC)c(OC)c3)C2=O)cc1 | 8.44µM* | -18.5% | -5.6% | -0.4% | 70.8µM*
N#Cc1c(C#N)c(O)c2ccccc2c1O | 13.4µM* | ? | ? | -8.2% | 28.2µM*
CCCCc1ccc(NC(=O)CSc2nc3ccccc3nc2N2CCCCC2)cc1 | . | -16.6% | . | -23.2% | -8.6%
Cn1c(C(=O)NCCN2CCCCCC2)cc2c(=O)n(C)c3ccccc3c21 | -21.4% | -25.7% | 1.0% | -25.1% | -5.6%
CCc1ccc(N(CC(=O)NC2CCCC2)C(=O)CCC(=O)Nc2ccccn2)cc1 | -7.0% | -17.4% | 0.6% | 0.3% | 1.1%
CCCOc1ccc(C(=O)Nc2nc(C)c(Cc3ccc4c(c3)OCO4)s2)cc1 | -25.5% | 0.7% | -0.8% | -12.2% | -24.8%
Cc1ccc(Nc2cc(C)c3c(O)cccc3n2)cc1C | -1.3% | -10.8% | -0.9% | -16.7% | 14.9%
O=C1c2ccccc2C(=O)N1c1nccs1 | 6.7% | -2.6% | 0.9% | . | -1.9%
CC(=O)N1CCc2c(sc(NC(=O)c3ccc([N+](=O)[O-])o3)c2C#N)C1 | 23.8µM* | -17.1% | -6.1% | 0.3% | ?
O=C(/C=C/c1ccccc1Cl)c1ccc(O)cc1 | -2.7% | -22.5% | 1.9% | -0.9% | ?
N#C/C(=N\Nc1ccc(S(=O)(=O)N2CCc3ccccc32)cc1)C(N)=S | 26.7µM* | ? | -6.4% | -12.3% | ?
Cc1cc(NC(=O)CSc2ncnc3sc4c(c23)CCC(C)C4)no1 (stereo unspecified) | . | . | . | -5.8% | .
SMILES | PLK1 PBD block | USP1 inh | PTAP TSG101 blk | GCN5L2 inh | VDR inhibitor
COc1ccc(C2=C/C(=C\c3ccc(OC(C)=O)cc3)C(=O)O2)cc1 | -9.7% | -11.9% | 1.1% | -1.8% | -13.7%
CN1C(=O)/C(=C\c2ccccc2OCc2ccccc2)SC1=S | 1.6% | -14.1% | -0.3% | -15.2% | 39.3%
O=C(Nc1ccc(S(=O)(=O)Nc2nccs2)cc1)c1ccccc1OC(F)F | -5.7% | -24.8% | -2.9% | 1.4% | -10.3%
Cc1nn(CCC(N)=S)c2nc(-c3cccs3)cc(C(F)(F)F)c12 | 10.6µM* | -22.6% | -3.5% | 1.0% | ?
COc1nccnc1NS(=O)(=O)c1ccc(NCc2ccccc2O)cc1 | -2.5% | -14.8% | 1.4% | 2.0% | ?
Cc1c(NC(=O)CSc2n[nH]c(=O)n2-c2ccccc2)c(=O)n(-c2ccccc2)n1C | 26.7µM* | -16.2% | -0.7% | -8.5% | ?
Cc1ccccc1OCCOc1ccccc1C=C(C#N)C#N | . | . | . | -5.8% | .
COc1cc(C(=S)N2CCCC2)cc(Cl)c1OCC(=O)Nc1ccc(C)cc1C | 8.44µM* | -23.4% | -4.5% | -15.9% | ?
O=C(Cn1nnc2c(cnn2-c2ccc(F)cc2)c1=O)Nc1ccccc1C(F)(F)F | -3.1% | -10.1% | -2.4% | 12.6µM* | -20.7%
CCCCSCCCNC(=O)c1cc(-c2cccnc2)nc2ccc(S(=O)(=O)N3CCC(C)CC3)cc12 | . | -8.4% | . | 4.0% | 23.6%
O=C(c1cnccn1)N1CCC2(CCCN(c3cccc(-c4ccccc4)c3)C2)CC1 | . | . | . | -20.7% | 35.5µM*
CC(C)C(NC(=O)Nc1ccccc1)C(=O)Nc1cccc(S(=O)(=O)N(C)C)c1 (stereo unspecified) | -7.9% | -21.6% | -0.5% | -3.0% | -3.9%
Cc1nc(N(C)C)c2sc(=S)n(C)c2n1 | -13.0% | -18.9% | -2.3% | -3.8% | -1.7%
Nc1cc2nsnc2cc1Br | ? | 4.47µM* | -10.7% | ? | ?
c1ccc2c(c1)Nc1nccnc1S2 | 15µM* | -15.4% | -2.8% | 1.3% | ?
O=C1OC(Nc2nccs2)c2ccccc21 (stereo unspecified) | 23.8µM* | -8.8% | -8.3% | -2.1% | ?
Cn1ccnc1SCc1ccc([N+](=O)[O-])cc1 | -8.7% | -13.5% | -10.7% | 0.794µM* | 0.4%
Cc1nn(-c2ccccc2)c2c1N(CCCC(=O)NCc1ccc(N(C)C)cc1)C(=O)CS2 | . | -14.6% | . | -0.3% | 23.5%
COc1cc(C2NC(=O)C(C#N)=C(S)N2c2ccccc2)ccc1OC(C)C (stereo unspecified) | -22.7% | -3.5% | -7.3% | -1.4% | 35.5µM*
O=S(=O)(c1ccccc1F)N1CCN(c2nc(-c3cccs3)nc3ccccc23)CC1 | . | . | . | . | 2.6%
NC(=O)c1cc(-c2csc(NCCc3ccccc3)n2)ccc1O | 29.9µM* | -11.0% | -0.5% | -3.1% | 25.8%
COC(=O)CSc1nc2c(c(-c3ccco3)c1C#N)CCCC2 | 26.7µM* | -24.0% | -3.1% | ? | -11.8%
Cc1ccc2c(c1)C(=O)C(=O)N2Cc1ccc(F)cc1 | ? | -13.9% | -3.3% | -7.2% | ?
COc1ccc(CCNC(=O)CSc2ccc3ccccc3c2)cc1OC | -2.7% | -16.7% | -2.3% | -11.2% | ?
